Measured values as given in PubChem BioAssay (NCI).
The panel holds about 83,000 compounds, 20% with a hit somewhere; the sample as a whole holds those more often.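 Each cell line was grown in a 96-well plate and treated with one concentration of compound for 48 hours. Values below 10 were considered active.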 Calls of active or inactive are those of the source.

How the values were obtained:
Test in all cases: NCI-60 one-dose screen, 48 h (100 = growth as untreated, 0 = no growth, -100 = all killed)
Conditions in all cases: 10 µM unless noted
[1] = system: SR leukemia
[2] = system: RPMI-8226 leukemia
[3] = system: OVCAR-8 ovarian
[4] = system: OVCAR-5 ovarian
[5] = system: OVCAR-4 ovarian
[6] = system: SK-OV-3 ovarian
[7] = system: IGROV1 ovarian
[8] = system: OVCAR-3 ovarian
[9] = system: HS 578T breast
[10] = system: NCI/ADR-RES ovarian
[11] = system: T-47D breast
[12] = system: BT-549 breast
[13] = system: MDA-MB-435 melanoma
[14] = system: SW-620 colon
[15] = system: MCF7 breast
[16] = system: HCT-116 colon
[17] = system: HCC-2998 colon
[18] = system: KM12 colon

Measured: growth

O=c1[nH]c(NCc2ccccc2)nc2nc(Nc3ccc(NC(=S)Nc4ccccc4)cc3)nc(-c3ccc(O)cc3O)c12
inactive: [1] 67.5% | [2] 90.8% | [3] 87.4% | [4] 111% | [5] 114% | [6] 97.9% | [7] 70.3% | [8] 111% | [9] 88.1% | [10] 106% | [11] 84% | [12] 155% | [13] 105% | [14] 95.6% | [15] 96.7% | [16] 99.2% | [17] 113% | [18] 96.3%

NC1=C(/C(N)=N/O)C(c2ccccc2)c2ccc3ccccc3c2O1 (centres undefined)
inactive: [1] 34.9% | [2] 19.1% | [3] 17.2% | [4] 29.6% | [5] 47.5% | [6] 55.2% | [7] 29% | [9] 13.4% | [11] 54.5% | [12] 28% | [14] 23% | [17] 11.8% | [18] 11.1%
active: [8] -3.21% | [10] -1.33% | [13] -56.2% | [15] 9.02% | [16] 6.57%

C=C(C)[C@@H]1CC[C@]2(C(=O)N3CCNCC3)CC[C@]3(C)[C@H](CC[C@@H]4[C@@]5(C)C/C(=C/c6ccncc6)C(=O)C(C)(C)[C@@H]5CC[C@]43C)[C@@H]12
inactive: [1] 106% | [2] 98.2% | [3] 98.2% | [4] 105% | [5] 98.9% | [6] 107% | [7] 103% | [8] 116% | [9] 98.4% | [10] 109% | [11] 102% | [12] 105% | [13] 105% | [14] 109% | [15] 79.7% | [16] 102% | [17] 109% | [18] 109%

Cn1cc(-c2cnc3ccc(NC(=O)Nc4ccc(F)c(Br)c4)cc3n2)cn1
active: [2] -34.1% | [3] 7.83% | [11] -38.1% | [15] 3.7%
inactive: [1] 34% | [4] 51.2% | [5] 10.7% | [6] 44.7% | [7] 32.8% | [8] 28.2% | [9] 37.4% | [10] 12.4% | [12] 20.5% | [13] 21.5% | [14] 39.8% | [16] 22% | [17] 49.2% | [18] 12.7%

COc1ccc2[nH]c(C(=O)OCc3ccc4c(Cl)cc(Cl)c(O)c4n3)cc2c1
active: [1] -12.5% | [2] -34.6% | [3] -31.2% | [4] -71.8% | [5] -57.5% | [7] -92.4% | [8] -90% | [9] -16.1% | [10] -58.9% | [11] -65.9% | [12] -88.3% | [13] -85% | [14] -68.2% | [15] -21.3% | [16] -92.3% | [17] -39.7% | [18] -31%
inactive: [6] 68.8%

N/C(=N\C(N)=N\c1nc2ccccc2s1)c1ccncc1
active: [13] 1.82%
inactive: [1] 19.7% | [2] 45.8% | [3] 75.6% | [4] 96.6% | [5] 100% | [6] 89.4% | [7] 58.2% | [8] 39.7% | [9] 80.3% | [10] 33% | [11] 65.4% | [12] 61.7% | [14] 35.2% | [15] 42.4% | [16] 47.7% | [17] 79.1% | [18] 52.1%

Cc1cc(N/N=C/c2nc(-c3ccc(Br)cc3)oc2C)c2cc(Cl)ccc2n1
inactive: [3] 41.4% | [4] 102% | [6] 104% | [7] 92.6% | [8] 45.2% | [9] 106% | [10] 69.2% | [11] 95.8% | [12] 98.1% | [13] 16.8% | [17] 96.1% | [18] 84%
active: [1] 5.46% | [2] -9.52% | [5] -74.2% | [14] -8.11% | [15] -55% | [16] -16.5%

COc1cccc(-c2nc3sccn3c2-c2ccnc(NCCCNS(=O)(=O)c3ccc(C(F)(F)F)cc3)c2)c1
inactive: [1] 51.2% | [2] 33% | [3] 45.1% | [4] 95.7% | [5] 38.3% | [6] 72.6% | [7] 60.5% | [8] 61.7% | [9] 63.1% | [10] 35.5% | [11] 23.7% | [12] 54.6% | [13] 36.8% | [14] 68.5% | [15] 31.1% | [16] 41.9% | [17] 72.2% | [18] 57.2%
